From PubChem BioAssay (NCATS)
Where “and” joins values, the source holds several entries; their conditions need not be identical. Equal values may be shown once. Results filed as inconclusive are left out. Entries that show only a call come without a potency. The source holds several records for some structures; these can differ, active in one and inactive in another. Calls of active or inactive are those of the source. Calls come from the whole dose curve; as a rule, active = well fitted inhibition curve with a large enough effect; inconclusive = small, poorly fitted or top-dose-only effect; inactive = flat fitted curve, though single readings scatter.

system: MCC-26; experiment: qHTS assay to identify novel small-molecules to repurpose for Merkel cell carcinoma treatment (AID 1296009); conditions: MCC and control cell lines, CellTiter-Glo viability, 72 h; series mostly up to 46 µM; note: nearly all actives have a fitted effect of over 60% in size
Excerpt: MCC is a rare and aggressive neuroendocrine skin cancer with limited treatment options. Approximately 80% of MCCs have the Merkel cell polyomavirus (MCPyV) DNA integrated into the host genome (virus-positive: VP-MCC) and viral oncogenes drive oncogenesis. The remaining MCCs are virus-negative (VN-MCC) and are caused by UV mutagenesis. To identify novel treatments for VP-MCC and/or VN-MCC we screened three VP-MCC cell lines (WAGA, MKL-1, MKL-2), three VN-MCC cell lines (MCC-13, MCC-26, UISO), and four immortalized, non-transformed control cell lines (HaCaT, HEK293T, CRL7250, NIH-3T3) against ~2,400 compounds in the NCGC Pharmaceutical Collection (NPC) and ~1,900 compounds in the Mechanism Interrogation PlatE (MiPE). Using cell viability as a readout (CellTiter-Glo assay) we found both overlapping and distinct drugs that can be repurposed for the treatment of VP-MCC and VN-MCC.
A high-throughput screen was conducted in 1536-well white flat bottom plates (Corning) on a Kalypsys robotic system. Cell lines WAGA, MKL-1, MKL-2, MCC-13, MCC-26, UISO, HaCaT, HEK293T, CRL7250, and NIH-3T3 were screened against 2 small molecule annotated drug libraries NPC and MIPE in dose response (8 and 11 pt. respectively) measuring cell viability after 72 hours of incubation. […] A 1,536 pintool (Kalypsys) was used to transfer 23 nL of compound in DMSO to the 1,536-well assay plates. After 72 hr incubation at 37 degree celsius, 2.5 uL of CellTiter-Glo (Promega) was dispensed into each well using a BiorapTR. Plates were incubated at room temperature for 10 min, transferred to a ViewLux (PerkinElmer) and the luminescence was recorded using an exposure time of 2 seconds. Relative luminescence units (RLUs) were normalized to in-plate controls (no cells as a positive (cytotoxicity) control, DMSO as negative control) and the normalized data was processed using NCATS in-house software.
Potency is the fitted concentration of half-maximal effect.

Compound	Potency
COc1ccccc1N1CCN(CC(O)COc2cccc3ccccc23)CC1 (stereo not given)	inactive
Cn1ccc2cc3c(cc21)CCN3C(=O)Nc1cccnc1	inactive
NC(=O)NO	inactive and 10.5 µM (active)
O=C1c2c(O)ccc(O)c2C(=O)c2c(NCCNCCO)ccc(NCCNCCO)c21	1.87 µM (active) and 596 nM (active)
NCCS(=O)(=O)O	inactive
CCOC(=O)C(C)(C)Oc1ccc(Cl)cc1	inactive
O=c1c(O)c(-c2ccc(O)c(O)c2)oc2cc(O)cc(O)c12	inactive
CCCNCC(O)COc1ccccc1C(=O)CCc1ccccc1 (stereo not given)	inactive
CNCCCC12CCC(c3ccccc31)c1ccccc12	inactive
CC(C)NCC(O)COc1ccc(CCOCC2CC2)cc1 (stereo not given)	inactive
N[C@@H](Cc1c[nH]c2ccc(O)cc12)C(=O)O	inactive
O=C(c1ccc(OCCN2CCCCC2)cc1)c1c(-c2ccc(O)cc2)sc2cc(O)ccc12	inactive
CN(C)c1nc(N(C)C)nc(N(C)C)n1	inactive
Cc1cnc(C(=O)NCCc2ccc(S(=O)(=O)NC(=O)NC3CCCCC3)cc2)cn1	inactive
O=C1Cc2cc(CCN3CCN(c4nsc5ccccc45)CC3)c(Cl)cc2N1	inactive
COc1nc(C)nc(Cl)c1NC1=NCCN1	inactive
OCCN1CCN(CCCN2c3ccccc3Sc3ccc(C(F)(F)F)cc32)CC1	inactive
Fc1ccc([C@@H]2CCNC[C@H]2COc2ccc3c(c2)OCO3)cc1	inactive
CN1C(C(=O)Nc2ccccn2)=C(O)c2ccccc2S1(=O)=O	inactive
CN(CCOc1ccc(NS(C)(=O)=O)cc1)CCc1ccc(NS(C)(=O)=O)cc1	inactive

Compound	Potency
Cc1cc(C(C)(C)C)cc(C)c1CC1=NCCN1	inactive
CN(C)C(=O)C(CCN1CCC(O)(c2ccc(Cl)cc2)CC1)(c1ccccc1)c1ccccc1	inactive
CC[C@@]1(O)C(=O)OCc2c1cc1n(c2=O)Cc2cc3c(CN(C)C)c(O)ccc3nc2-1	94.4 nM (active) and 418 nM (active)
Cn1c(=O)c2c(ncn2C)n(C)c1=O	inactive
COc1cc2nc(N3CCN(C(=O)c4ccco4)CC3)nc(N)c2cc1OC	inactive
CC1COc2c(N3CCN(C)CC3)c(F)cc3c(=O)c(C(=O)O)cn1c23 (stereo not given)	inactive
O=c1c(-c2ccc(O)cc2)coc2cc(O)cc(O)c12	inactive
COc1cc2nc(N(C)CCCNC(=O)C3CCCO3)nc(N)c2cc1OC (stereo not given)	inactive
CN(C)C(=N)N=C(N)N	inactive
NC(=O)OCC(COC(N)=O)c1ccccc1	inactive
CN(C)CCC=C1c2ccccc2C=Cc2ccccc21	inactive
CC(CCc1ccc(O)cc1)NCCc1ccc(O)c(O)c1 (stereo not given)	inactive
Nc1nnc(-c2cccc(Cl)c2Cl)c(N)n1	inactive
NCCc1cnc[nH]1	inactive
CC(C)C(=O)Nc1ccc([N+](=O)[O-])c(C(F)(F)F)c1	inactive
CCOC(=O)Nc1ccc(NCc2ccc(F)cc2)nc1N	inactive
COc1cc2c(c(OC)c1OC)-c1ccc(OC)c(=O)cc1[C@@H](NC(C)=O)CC2	inactive
CC(C(=O)O)c1cccc(C(=O)c2ccccc2)c1 (stereo not given)	inactive
CS(=O)(=O)Nc1ccc([N+](=O)[O-])cc1Oc1ccccc1	inactive
COc1ccc2[nH]cc(CCNC(C)=O)c2c1	inactive
